Inconclusive results are not listed. Entries that show only a call come without a potency. A number with no mark means an inactive call. Active and inactive are the calls of the source. Unless noted, the call rests on the fitted dose curve; in most records, active means well fitted curve in the direction sought with a large enough effect in the repeat runs; inconclusive means weak or mixed curves; inactive means no such curve, though single readings can be large; an effect the other way counts as inactive or inconclusive.
Assays:
[1] = qHTS assay to identify small molecule antagonists of the thyroid receptor (TR) signaling pathway (AID 743065); further: series mostly up to about 70 µM; nearly all actives have a fitted effect of over 55% in size
Summary of the method: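 GH3.TRE-Luc rat pituitary cells carrying two TR response elements driving luciferase were plated for 4 h, given compound plus 1 nM T3 (final), and incubated 23.5 h at 37 C. ONE-Glo luminescence measured reporter inhibition; CellTiter-Fluor fluorescence tracked cytotoxicity.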

[2] = system: thyroid hormone receptor (rat, GH3 cells); test: qHTS assay to identify small molecule agonists of the thyroid receptor (TR) signaling pathway (AID 743066; calls by dose curve)
[3] = target: Estrogen receptor (Homo sapiens) (UniProt P03372); test: qHTS assay to identify small molecule antagonists of the estrogen receptor alpha (ER-alpha) signaling pathway (AID 743069; active means well fitted curve in the direction sought with a large enough effect in the signal ratio in the repeat runs, not every such curve was filed as active; the % refers to the signal ratio)
Estrogen receptor (Homo sapiens), sequence (P03372 whole entry, looked up): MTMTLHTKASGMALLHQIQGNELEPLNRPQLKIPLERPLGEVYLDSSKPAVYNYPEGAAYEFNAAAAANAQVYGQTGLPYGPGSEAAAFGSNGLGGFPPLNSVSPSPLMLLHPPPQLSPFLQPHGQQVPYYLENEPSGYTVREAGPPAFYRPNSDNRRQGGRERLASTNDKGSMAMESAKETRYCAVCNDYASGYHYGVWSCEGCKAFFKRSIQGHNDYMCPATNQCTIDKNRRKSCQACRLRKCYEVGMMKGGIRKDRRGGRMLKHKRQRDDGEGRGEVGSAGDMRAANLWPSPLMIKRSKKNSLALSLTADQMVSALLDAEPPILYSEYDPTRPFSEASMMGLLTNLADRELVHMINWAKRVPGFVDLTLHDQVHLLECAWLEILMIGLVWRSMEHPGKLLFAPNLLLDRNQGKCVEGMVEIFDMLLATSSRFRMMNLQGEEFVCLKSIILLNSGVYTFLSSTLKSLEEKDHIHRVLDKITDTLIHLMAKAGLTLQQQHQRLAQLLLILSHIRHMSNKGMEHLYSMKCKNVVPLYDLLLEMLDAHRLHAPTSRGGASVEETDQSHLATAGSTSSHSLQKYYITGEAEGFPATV
Summary of the method: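 A 17beta-estradiol challenge was applied right after compound transfer to ER-alpha-UAS-bla HEK293 cells previously kept in charcoal-stripped serum. Plates stood 18 hr at 37C and 5% CO2; fluorescence was read following 2 hr FRET substrate loading at room temperature.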

[4] = qHTS assay to identify small molecule antagonists of the estrogen receptor alpha (ER-alpha) signaling pathway - cell viability counter screen (AID 743074; calls by dose curve;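 further: HEK293 cells carrying ER-alpha-UAS-bla reporter stimulated with 17beta-estradiol; nearly all actives have a fitted effect of over 45% in size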)
[5] = target: Estrogen receptor (Homo sapiens) (UniProt P03372); test: qHTS assay to identify small molecule agonists of the estrogen receptor alpha (ER-alpha) signaling pathway (AID 743075; calls by dose curve;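 further: HEK293 GripTite cells with ER-alpha and UAS-driven beta-lactamase reporter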; further: potency means the concentration at half of the fitted maximal effect)
[6] = target: Estrogen receptor (Homo sapiens) (UniProt P03372); test: qHTS assay to identify small molecule agonists of the estrogen receptor alpha (ER-alpha) signaling pathway using the BG1 cell line (AID 743079); further: nearly all actives have a fitted effect of over 20% in size; further: potency means the concentration at half of the fitted maximal effect
[7] = qHTS assay to identify small molecule antagonists of the estrogen receptor alpha (ER-alpha) signaling pathway using the BG1 cell line (AID 743080; calls by dose curve;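 further: BG1 cells stimulated with 17beta-estradiol alongside compound; series mostly up to about 70 µM; nearly all actives have a fitted effect of over 25% in size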)
Summary of the method: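 Luciferase inhibition measured with ONE-Glo after 30 min at RT in BG1Luc4E2 cells given test compounds and 17beta-estradiol for 21.5 h at 37 C; CellTiter-Fluor viability read in the same wells beforehand.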

[8] = qHTS assay to identify small molecule antagonists of the estrogen receptor alpha (ER-alpha) signaling pathway using the BG1 cell line - cell viability counter screen (AID 743081);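 further: compound given together with 17beta-estradiol as the ER stimulus; series mostly up to about 70 µM; nearly all actives have a fitted effect of over 45% in size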
Aromatase (Homo sapiens) = Aromatase (Homo sapiens) (UniProt P11511); test: qHTS assay to identify aromatase inhibitors (AID 743083); further: series mostly up to about 70 µM; nearly all actives have a fitted effect of over 55% in size
Aromatase (Homo sapiens), sequence (P11511 whole entry, looked up): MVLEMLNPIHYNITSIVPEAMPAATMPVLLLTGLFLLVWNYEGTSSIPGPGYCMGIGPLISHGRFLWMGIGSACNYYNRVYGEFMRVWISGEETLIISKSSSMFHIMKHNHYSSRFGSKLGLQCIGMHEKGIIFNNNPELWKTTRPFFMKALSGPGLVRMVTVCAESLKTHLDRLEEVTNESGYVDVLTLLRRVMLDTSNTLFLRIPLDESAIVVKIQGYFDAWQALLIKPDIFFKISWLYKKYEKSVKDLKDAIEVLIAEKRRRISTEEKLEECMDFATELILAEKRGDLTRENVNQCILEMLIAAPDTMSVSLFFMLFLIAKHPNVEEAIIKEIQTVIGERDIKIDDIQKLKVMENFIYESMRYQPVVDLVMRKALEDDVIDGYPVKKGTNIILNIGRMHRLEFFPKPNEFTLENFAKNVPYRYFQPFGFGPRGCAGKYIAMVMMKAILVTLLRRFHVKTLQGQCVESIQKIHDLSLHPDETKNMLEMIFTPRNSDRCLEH

[9] = qHTS assay to identify aromatase inhibitors - cell viability counter screen (AID 743084);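 further: cells stimulated with testosterone during compound exposure; nearly all actives have a fitted effect of over 55% in size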

Compound | Potency [1] | Potency [2] | Potency [3] | Potency [4] | Potency [5] | Potency [6] | outcome [7] | outcome [8] | outcome (Aromatase (Homo sapiens)) | Potency [9]
CCCCC(CC)COC(=O)c1ccccc1 (centres undefined) | inactive | inactive | inactive | inactive | inactive | inactive | inactive | inactive | inactive | inactive
COC(/C=C(\C)CCC=C(C)C)OC | inactive | inactive | inactive | inactive | inactive | inactive | inactive | inactive | inactive | inactive
CC(CC(=O)O)CC(C)(C)C (centres undefined) | inactive | inactive | inactive | inactive | inactive | inactive | inactive | inactive | inactive | 
O=C(/C=C/c1ccccc1)NCCO | inactive | inactive | inactive | inactive | inactive | inactive | inactive | inactive | inactive | inactive
CCN(CCC#N)c1ccccc1 | inactive | inactive | inactive | inactive | inactive | inactive | inactive | inactive | inactive | inactive
O=C(Oc1ccccc1C(=O)O)c1ccccc1O | inactive | inactive | inactive | inactive | inactive | 26.6 µM (active) | inactive | inactive | inactive | inactive
O=[Si]=O | inactive | inactive | inactive | inactive | inactive | inactive | inactive | inactive | inactive | inactive
N#CCCOCCOCCC#N | inactive | inactive | inactive | inactive | inactive | inactive | inactive | inactive | inactive | inactive
OC[C@@H](O)[C@H](O)[C@@H](O)[C@@H](O)CO | inactive | inactive | inactive | inactive | inactive | inactive | inactive | inactive | inactive | inactive
Cc1ccccc1OCC1CO1 (centres undefined) | inactive | inactive | inactive | inactive | inactive | inactive | inactive | inactive | inactive | inactive
CCN1CN(CC)CN(CC)C1 | inactive | inactive | inactive | inactive | inactive | inactive | inactive | inactive | inactive | inactive
NC(=O)NNC(N)=O | inactive | inactive | inactive | inactive | inactive | inactive | inactive | inactive | inactive | inactive
F[Si-2](F)(F)(F)(F)F | inactive | inactive | inactive | inactive | inactive | inactive | inactive | inactive | inactive | inactive
CNC(=O)C(c1ccccc1)c1ccccc1 | inactive | inactive | inactive | inactive | inactive | inactive | inactive | inactive | inactive | 
NS(=O)(=O)c1ccc(Cl)c(S(N)(=O)=O)c1 | inactive | inactive | inactive | inactive | inactive | inactive | inactive | inactive | inactive | inactive
CCS(=O)(=O)CCn1c([N+](=O)[O-])cnc1C | inactive | inactive | inactive | inactive | 10.2 µM [activator] (active) | 2.27 µM (active) | inactive | inactive | inactive | inactive
CCCCCCCCCCCCCC(=O)OC | inactive | inactive | inactive | inactive | inactive | inactive | inactive | inactive | inactive | inactive
CCCCCC1Nc2cc(C(F)(F)F)c(S(N)(=O)=O)cc2S(=O)(=O)N1 (centres undefined) | inactive | inactive | inactive | inactive | inactive | inactive | inactive | inactive | inactive | inactive
CC(C)(c1ccc(Oc2ccc3c(c2)C(=O)OC3=O)cc1)c1ccc(Oc2ccc3c(c2)C(=O)OC3=O)cc1 | inactive | inactive | inactive | inactive | inactive | inactive | inactive | inactive | inactive | inactive
CC(=O)OC(C)c1ccccc1 (centres undefined) | inactive | inactive | inactive | inactive | inactive | inactive | inactive | inactive | inactive | inactive
CC(C)COC(=O)/C=C/c1ccccc1 | inactive | inactive | inactive | inactive | inactive | inactive | inactive | inactive |  | 
Cc1nc2ccccc2c(=O)o1 | inactive | inactive | inactive | inactive | inactive | inactive | inactive | inactive | inactive | inactive
C=CCOCC(O)CCl (centres undefined) | inactive | inactive | inactive | inactive | inactive | inactive | inactive | inactive | inactive | inactive
O=S(=O)(O)CCO | inactive | inactive | inactive | inactive | inactive | inactive | inactive | inactive | inactive | inactive

Compound | Potency [1] | Potency [2] | Potency [3] | Potency [4] | Potency [5] | Potency [6] | outcome [7] | outcome [8] | outcome (Aromatase (Homo sapiens)) | Potency [9]
CCCCCCCCCCCCC | inactive | inactive | inactive | inactive | inactive | inactive | inactive | inactive | inactive | inactive
CCOC(=O)CC#N | inactive | inactive | inactive | inactive | inactive | inactive | inactive | inactive | inactive | 
Nc1ccnc(=O)[nH]1 | inactive | inactive | inactive | inactive | inactive | inactive | inactive | inactive | inactive | inactive
CNC(=O)NC | inactive | inactive | inactive | inactive | inactive | inactive | inactive | inactive | inactive | inactive
Cc1nc(C)nc(N2C[C@@H](C)N(c3ccnc([C@@H](C)O)n3)[C@@H](C)C2)n1 | inactive | inactive | inactive | inactive | inactive | inactive | inactive | inactive | inactive | inactive
CCCCC(=O)N(C)C | inactive | inactive | inactive | inactive | inactive | inactive | inactive | inactive | inactive | inactive
CCOC(=O)C(C)(C)C | inactive | inactive | inactive | inactive | inactive | inactive | inactive | inactive | inactive | inactive
Cc1nc([N+](=O)[O-])cn1-c1ccc([N+](=O)[O-])cc1 | inactive | inactive | inactive | inactive | inactive | inactive | inactive | inactive | inactive | inactive
CC(=O)N(CC(O)CO)c1c(I)c(C(=O)NCC(O)CO)c(I)c(C(=O)NCC(O)CO)c1I (centres undefined) | inactive | inactive | inactive | inactive | inactive | inactive | inactive | inactive | inactive | 
CCCCCCCCCCCCC1CO1 (centres undefined) | inactive | inactive | inactive | inactive | inactive | inactive | inactive | inactive | inactive | inactive
CC(C)(C)c1ccc(C=O)cc1 | inactive | inactive | inactive | inactive | inactive | inactive | inactive | inactive | inactive | inactive
CC(=O)/C=C/c1ccco1 | inactive | inactive | inactive | inactive | inactive | inactive | inactive | inactive | inactive | inactive
C=C[Si](C)(C)O[Si](C)(C)C=C | inactive | inactive | inactive | inactive | inactive | inactive | inactive | inactive | inactive | inactive
O=c1[nH]c(=O)c2[nH]c(=O)[nH]c2[nH]1 | inactive | inactive | inactive | inactive | inactive | inactive | inactive | inactive | inactive | inactive
Cc1cccc(Nc2ccncc2S(=O)(=O)NC(=O)NC(C)C)c1 | inactive | inactive | inactive | inactive | inactive | inactive | inactive | inactive | inactive | inactive
Nc1cc(Cl)cc(S(=O)(=O)O)c1O | inactive | inactive | inactive | inactive | inactive | inactive | inactive | inactive | inactive | inactive
CCC(CO)CO | inactive | inactive | inactive | inactive | inactive | inactive | inactive | inactive | inactive | inactive
CC(C)SCc1ccco1 | inactive | inactive | inactive | inactive | inactive | inactive | inactive | inactive | inactive | inactive
CC(C)(C)NCCO | inactive | inactive | inactive | inactive | inactive | inactive | inactive | inactive | inactive | inactive
CCC(=O)c1ccc(O)cc1 | inactive | inactive | inactive | inactive | inactive | inactive | inactive | inactive | inactive | inactive
CCCOCCOCCOCCO | inactive | inactive | inactive | inactive | inactive | inactive | inactive | inactive | inactive | inactive
COc1cccc2sc(N)nc12 | inactive | inactive | inactive | inactive | inactive | inactive | inactive | inactive | inactive | inactive
O=CN1CCOCC1 | inactive | inactive | inactive | inactive | inactive | inactive | inactive | inactive | inactive | inactive
CC(=O)Nc1ncc([N+](=O)[O-])s1 | inactive | inactive | inactive | inactive | inactive | inactive | inactive | inactive | inactive | inactive

From PubChem BioAssay (Tox21)
